# Screens: PubChem BioAssay, Broad Institute
# A selection: hits, their analogues and other compounds. The true share with any hit is near 7.7%.
# PD-1 reversal: reversal of PD-1 mediated T-cell inhibition. activation, % (test concentration not listed). primary human CD4 T cells, PD-L1 beads, CellTiter-Glo 96 h. 29,000 tested, under 10 active; call rule not given here;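 also: 0% = median vehicle wells and 100% = positive control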
# NOMO-1 viab: STK33 inhibitor candidate reducing NOMO-1 cell viability. NOMO-1 AML viability, CellTiter-Glo luminescence, 72 h. inhibition, % (test concentration not listed). actives 7.5% (n = 37,000). AID 2330; in the data active = inhibition above about 80%; inconclusive = no clear call, values can overlap the other calls
# Hedgehog inh: Sonic Hedgehog pathway inhibition; Shh-LIGHT2 Gli-luciferase reporter, 30 h; inhibition, % (no concentration beside the values); actives 2.1% (n = 22,000);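 active = mean inhibition across valid replicates above about 65%, limit read from the data; inconclusive = mean under the limit, yet half or more replicates past it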;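 also: pathway switched on by Shh-conditioned medium diluted 1 in 25 in low serum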
# Starred values were filed as active, the others as inactive; ? = inconclusive; . = no result shown.
SMILES,PD-1 reversal,NOMO-1 viab,Hedgehog inh
C[C@H](CO)N1C[C@H](C)[C@H](CN(C)Cc2ccc(Oc3ccccc3)cc2)Oc2ccc(N(C)C)cc2CC1=O,-1.2,-4.2,3.9
C[C@@H]1CN([C@H](C)CO)C(=O)Cc2cc(NS(=O)(=O)c3ccc(F)cc3)ccc2O[C@H]1CN(C)Cc1ccc(C(=O)Nc2ccccc2N)cc1,-2.6,?,.
COc1ccc(CN(C)C[C@@H]2Oc3ccc(NC(=O)Nc4cccc5ccccc45)cc3C(=O)N([C@@H](C)CO)C[C@@H]2C)cc1,-0.5,34.4,.
O=C(Nc1ccc(S(=O)(=O)NCC2CCCO2)cc1)c1cc(-c2ccccc2)nc2ccccc12 (configuration not stated),1.5,26.1,.
O=C(NCCC(c1ccccc1)c1ccccc1)c1cc2ccccc2c(=O)o1,0.2,27.2,-29.5
C[C@H]1CN([C@@H](C)CO)C(=O)c2cc(NC(=O)Nc3ccc(C(F)(F)F)cc3)ccc2O[C@@H]1CN(C)Cc1ccccc1,-1.8,94.3*,.
C[C@@H]1CN([C@@H](C)CO)C(=O)c2cc(N(C)C)ccc2O[C@@H]1CN(C)Cc1ccc(Oc2ccccc2)cc1,-0.5,89.8*,43.4
C[C@@H]1CN([C@H](C)CO)C(=O)c2cc(NC(=O)Nc3cccc4ccccc34)ccc2O[C@@H]1CN(C)C(=O)Nc1ccc(C(F)(F)F)cc1,.,21.9,-17.1
CCCc1c(Cc2c(F)cccc2Cl)c(=O)oc2cc(O)ccc12,-4.0,120.5*,55.2
COc1ccc(CN(C)C[C@H]2Oc3ccc(NC(=O)Nc4cccc5ccccc45)cc3C(=O)N([C@@H](C)CO)C[C@@H]2C)cc1,-0.6,19.7,-0.3
O=C(Cn1cnc2scc(-c3cccc([N+](=O)[O-])c3)c2c1=O)Nc1ccc(F)c(Cl)c1,-0.9,30.8,.
Cc1c(NC(=O)COc2ccc(Br)cc2)cccc1-c1nc2cc(Cl)ccc2o1,-8.7,38.4,.
COc1ccc(-n2c(-c3cccc(OC)c3)csc2=NCc2cccnc2)cc1,0.7,42.7,70.8*
O=C(c1ccc(Br)cc1)N1Cc2ccccc2NC1=S,0.0,125.0*,5.3
C[C@H]1CN([C@@H](C)CO)C(=O)Cc2cc(NS(=O)(=O)c3cccs3)ccc2O[C@H]1CN(C)Cc1ccc(C(=O)Nc2ccccc2N)cc1,-4.2,140.6*,.
COc1ccc(Cl)cc1NC(=O)CN1C(=O)c2ccccc2S1(=O)=O,.,0.6,.
COc1ccc(CN(C)C[C@H]2OCCCC[C@@H](C)Oc3ccc(NC(=O)CCCCCC(=O)Nc4ccccc4N)cc3C(=O)N([C@H](C)CO)C[C@@H]2C)cc1,-0.8,29.0,.
COc1ccc(NC(=O)Nc2cccc3c2O[C@H](CN(C)Cc2ccc(C(F)(F)F)cc2)[C@H](C)CN([C@@H](C)CO)C3=O)cc1,0.0,47.1,-19.6
CCn1c(SCC(=O)c2cccc([N+](=O)[O-])c2)nnc1-c1cccnc1,.,4.8,.
Cc1cc(C(=O)Nc2cccc3c2O[C@@H](CN(C)Cc2ccc(-c4ccccc4)cc2)[C@H](C)CN([C@@H](C)CO)C3=O)n(C)n1,-0.7,45.9,24.7
CCOC(=O)CC1=NN(c2ccccc2)C(=O)/C1=C\c1cc(OC)c(OC)cc1OC,0.0,44.0,.
Cc1nn(C(C)C(=O)Nc2ccc(F)c(Cl)c2)c(C)c1[N+](=O)[O-] (configuration not stated),-1.7,17.4,.
C[C@H](CO)N1C[C@H](C)[C@H](CN(C)C(=O)NC2CCCCC2)Oc2ccc(NC(=O)Nc3ccc(C(F)(F)F)cc3)cc2C1=O,-3.7,63.4,19.9
Nc1cc(N)nc(SCC(=O)c2ccc(F)cc2)n1,-0.3,-8.2,.
C[C@@H]1O[C@@H](O[C@H]2[C@H](O[C@H]3[C@H](O)[C@@H](C(=O)O)O[C@@H](O[C@H]4CC[C@@]5(C)C(CC[C@]6(C)C5CC[C@]57OC[C@@]8(CCC(C)(C)CC85)[C@H](O)C[C@]76C)C4(C)C)[C@@H]3O[C@@H]3O[C@H](CO)[C@@H](O[C@@H]4OC[C@@H](O)[C@H](O)[C@H]4O)[C@H](O)[C@H]3O)O[C@H](CO)[C@H](O)[C@@H]2O)[C@H](O)[C@H](O)[C@H]1O (some centres not stated),-11.7,58.3,42.3
SMILES,PD-1 reversal,NOMO-1 viab,Hedgehog inh
C/C(=C\CC(C)(C)CCC(=O)c1ccoc1)C(=O)O,1.5,-1.4,-7.5
C[C@@H]1CN([C@H](C)CO)C(=O)c2cccc(NC(=O)NC3CCCCC3)c2O[C@@H]1CN(C)Cc1ccc(Oc2ccccc2)cc1,-1.7,59.9,7.1
O=C(N1CCCc2ccccc21)C(F)(F)F,0.1,-6.0,20.4
CSc1ccccc1NC(=O)CN(c1ccc(Cl)cc1)S(C)(=O)=O,1.8,4.6,.
C[C@H]1CN([C@@H](C)CO)C(=O)c2cccc(NC(=O)Nc3ccccc3)c2O[C@@H]1CN(C)Cc1ccc2c(c1)OCO2,-4.1,67.9,-17.5
Cc1ccc(S(C)(=O)=O)cc1,0.1,4.6,-21.9
C[C@@H]1CN([C@H](C)CO)C(=O)Cc2cc(NC(=O)Nc3ccc(F)cc3)ccc2O[C@H]1CN(C)Cc1ccc(Cl)c(Cl)c1,-0.2,94.3*,-2.9
O=C(Cn1cnc2ccccc2c1=O)Nc1ccc2c(c1)oc1ccccc12,0.4,24.9,.
COc1ccc(C(NC(C)=O)c2c(O)ccc3ccccc23)cc1OC (configuration not stated),1.2,-20.5,.
C[C@H](CO)N1C[C@H](C)[C@H](CN(C)CC2CCCCC2)Oc2ccc(NC(=O)Nc3ccc(F)cc3)cc2CC1=O,.,94.7*,.
C[C@@H]1CN([C@H](C)CO)C(=O)Cc2cc(NC(=O)Nc3ccccc3)ccc2O[C@@H]1CN(C)Cc1ccc(-c2ccccc2)cc1,-6.2,107.0*,4.4
COc1cccc(Oc2coc3cc(OCC(N)=O)ccc3c2=O)c1,-0.3,-1.3,.
CCOC(=O)c1ccc(NC(=O)CN2c3cccc4cccc(c34)S2(=O)=O)cc1,-0.7,22.3,.
Cc1ccc(C(=O)O)cc1NC(=O)COc1ccc(I)cc1,.,12.5,.
N#CC(C(=O)c1ccco1)c1nc2ccccc2[nH]1 (configuration not stated),-0.4,64.4,5.4
COc1c(O[C@@H]2O[C@H](CO)[C@@H](O)[C@H](O)[C@H]2O)cc2c(c1OC)-c1ccc(SC)c(=O)cc1C(NC(C)=O)CC2 (some centres not stated),1.0,-6.7,-68.2
O=c1cc(CSc2ccccn2)c2ccc(O)cc2o1,-0.8,19.8,-19.3
C[C@@H]1CN([C@@H](C)CO)C(=O)c2cccc(NC(=O)Nc3ccc(C(F)(F)F)cc3)c2O[C@H]1CN(C)Cc1ccc(Oc2ccccc2)cc1,.,?,-27.3
CC(Oc1ccc(Cl)cc1Cl)C(=O)Nc1cccc(-c2nnc(-c3ccccc3)o2)c1 (configuration not stated),3.9,34.5,.
Nc1ccccc1C(=O)NCc1c(F)cccc1Cl,-0.5,8.9,-5.0
C[C@H](CO)N1C[C@H](C)[C@H](CN(C)Cc2ccc3c(c2)OCO3)Oc2c(NC(=O)Nc3ccc(C(F)(F)F)cc3)cccc2C1=O,-4.5,104.1*,-21.0
COc1ccc(CN(C)C[C@@H]2Oc3c(NC(=O)Nc4ccc(C(F)(F)F)cc4)cccc3C(=O)N([C@H](C)CO)C[C@@H]2C)cc1,-4.0,89.8*,23.0
CSc1nnc(-c2ccccc2)n1-c1ccccc1,0.7,19.0,-16.1
CC(C)NC(=O)Nc1cccc2c1O[C@H](CN(C)Cc1ccc(C(=O)Nc3ccccc3N)cc1)[C@H](C)CN([C@H](C)CO)C2=O,-2.0,118.8*,.
COC(=O)c1cc(NC(=O)CN(c2ccc(F)c(Cl)c2)S(C)(=O)=O)ccc1Cl,.,95.8*,.
SMILES,PD-1 reversal,NOMO-1 viab,Hedgehog inh
COc1ccc(S(=O)(=O)N(C)CC(=O)Nc2cc(C(F)(F)F)ccc2Cl)cc1C,1.3,19.4,.
C[C@@H]1CN([C@@H](C)CO)C(=O)c2cc(NS(=O)(=O)c3ccccc3)ccc2O[C@H]1CN(C)Cc1ccc(-c2ccccc2)cc1,0.5,48.9,.
CCc1ccccc1NC(=O)Cn1nc([N+](=O)[O-])cc1C,1.1,2.2,.
COc1ccc(S(=O)(=O)N(C)C[C@@H]2Oc3ccc(NC(=O)Nc4ccc(C(F)(F)F)cc4)cc3CC(=O)N([C@H](C)CO)C[C@@H]2C)cc1,-1.8,114.7*,45.7
C/C(=C\c1ccc(C(=O)O)cc1)c1ccc2c(c1)C(C)(C)CCC2(C)C,5.7,68.2,66.0*
CS(=O)(=O)N(CC(=O)Nc1ccccc1C(F)(F)F)c1ccc2c(c1)OCCO2,.,-5.0,.
